target: GPR176; test: pooled miR-30 sensor sort-seq; sequence = guide strand; conditions: shRNA

Compared with TATGATGACCTTCTTCTTCTGG, TTTTTAATGAACCTGTTGGTGA is lower in sensor-assay potency score (higher = more potent): 0.194 for the first, -0.59 for the second.

Compared with AAAAATTTGACGACCTTGCAGA, ATAGATGTCAGCCACATTGGTT is lower in sensor-assay potency score (higher = more potent): -0.383 for the first, -1.26 for the second.

Sequence TTGGTTACTGCAAACACAGGGA has a sensor-assay potency score (higher = more potent) of 0.111.

target: GPR20; test: as above; conditions: shRNA

First: TTGGAGCTCCTGTGCATGCTGA
Second: TAGTACACAGCGAAGCGCGTGG
The sensor-assay potency score (higher = more potent) of the first is lower: -0.983 for the first, 0.127 for the second.

Compared with AAACACGCTGATGACCAGCAGG, ATGGTGTAGATGACTGAGGGTG is lower in sensor-assay potency score (higher = more potent): -1.04 for the first, -1.26 for the second.

First: TAGACGATGGGGTCCATGCAGC
Second: TAGCGGTCCACGCAGATGCAGG
The sensor-assay potency score (higher = more potent) of the first is higher: -0.856 for the first, -1.47 for the second.

Going from TAGACCACGAGGCTCGTGTGGT to TGCATGTTGAGGAAGTAACCGA, the sensor-assay potency score (higher = more potent) rises from -1.11 to -0.614.

First: TTGATGGTGTAGATGACTGAGG
Second: TGGTGTAGATGACTGAGGGTGT
The sensor-assay potency score (higher = more potent) of the first is lower: -1.03 for the first, -0.513 for the second.

First: TAGATCGGTCACCACCAGGTTG
Second: TACCAGTAGATCGGTCACCACC
The sensor-assay potency score (higher = more potent) of the first is higher: -0.8 for the first, -1.53 for the second.

Reference: the OligoGym collection
